From PubChem BioAssay (Tox21)
Results filed as inconclusive are left out. Active and inactive are the calls of the source. Unless noted, calls come from the whole dose curve; as a rule, active = well fitted curve in the direction sought with a large enough effect in the repeat runs; inconclusive = weak or mixed curves; inactive = no such curve, though single readings can be large; an effect the other way counts as inactive or inconclusive.

Key:
[1] = qHTS assay for small molecules that induce genotoxicity in human embryonic kidney cells expressing luciferase-tagged ATAD5 (AID 651632); note: nearly all actives have a fitted effect of over 15% in size
Summary of the method: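 Cells were seeded at 2,000 per well, dosed with compound, and incubated 16 hr at 37C in 5% CO2. Luciferase activity was then quantified after a 30 min room-temperature incubation with Amplite.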

[2] = qHTS assay for small molecule agonists of the p53 signaling pathway - cell viability (AID 651633; calls by dose curve;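 note: p53RE-bla HCT reporter cells with a stable beta-lactamase p53 reporter; series mostly up to about 83 µM; nearly all actives have a fitted effect of over 30% in size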)
Summary of the method: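 p53RE-bla cells were treated with compound for 16 hours at 37 C. Cytotoxicity was then measured as CellTiter-Glo luminescence after 30 min at room temperature.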

[3] = qHTS assay for small molecules that induce genotoxicity in human embryonic kidney cells expressing luciferase-tagged ATAD5 - cell viability (AID 651634; calls by dose curve; note: nearly all actives have a fitted effect of over 25% in size)
Summary of the method: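 Cells (HEK293T, luciferase-tagged ATAD5) are seeded at 2,000 per well, dosed with compound or DMSO vehicle, and incubated 15.5 hr at 37C and 5% CO2. CellTiter-Fluor is added for 30 min before fluorescence is measured.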

[4] = qHTS assay for small molecule disruptors of the mitochondrial membrane potential - cell viability (AID 720634; calls by dose curve;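 note: human HepG2 liver cancer cells; series mostly up to about 83 µM; nearly all actives have a fitted effect of over 20% in size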)
Summary of the method: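 Cytotoxicity was measured by ATP quantitation in HepG2 wells that had first been treated with compound for 1 hr and stained with m-MPI dye; CellTiter-Glo incubation was 30 min at room temperature.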

[5] = qHTS assay for small molecule disruptors of the mitochondrial membrane potential (AID 720635)
Summary of the method: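 HepG2 cells exposed to compound 1 hr at 37C, then Mito-MPS dye 30 min. Ratio read of aggregate (540/590 nm) versus monomer (490/535 nm) fluorescence.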

[6] = qHTS assay to test for compound auto fluorescence at 590 nm (red) in HepG2 cells (AID 720674)
Summary of the method: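 Seeding: 2,000 HepG2 cells/well, MEM/10% FBS, overnight 37 C. Dosing: compound vs DMSO. Incubation: 1 hr, 37 C, 5% CO2. Read: fluorescence 540 ex/590 em, Rose Bengal sodium as red reference.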

[7] = qHTS assay to test for compound auto fluorescence at 535 nm (green) in HepG2 cells (AID 720675)
[8] = qHTS assay to test for compound auto fluorescence at 460 nm (blue) in HEK293 cells (AID 720678)
Summary of the method: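 HEK293 cells (2,000 per well, medium with 10% dialyzed FBS) attached for 4-5 hr at 37C, then received compound and stood overnight at 37C, 5% CO2. Blue fluorescence was read at Ex/Em 405/460 nm and expressed relative to triamterene.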

[9] = qHTS assay to test for compound auto fluorescence at 590 nm (red) in HEK293 cells (AID 720679)
Summary of the method: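 HEK293 cells (2,000/well, medium with 10% dialyzed FBS) attached for 4-5 hr at 37C, received 23 nL compound and were incubated overnight at 37C, 5% CO2. Red fluorescence was then read at 540/590nm Ex/Em, referenced to Rose Bengal sodium.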

[10] = qHTS assay to test for compound auto fluorescence at 535 nm (green) in HEK293 cells (AID 720680)
[11] = qHTS assay to test for compound auto fluorescence at 460 nm (blue) in HEK293 cell free culture (AID 720681)
Summary of the method: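 Compounds were added to cell-free DMEM with 10% FBS and fluorescence read directly. The blue channel used 405 nm excitation and 460 nm emission, with triamterene as the reference fluorophore.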

[12] = qHTS assay to test for compound auto fluorescence at 535 nm (green) in HEK293 cell free culture (AID 720682)
Summary of the method: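 Fluorescein serves as the green reference fluorophore; each compound's intrinsic emission at 535 nm (excitation 485 nm) is reported as an equivalent amount of that dye, measured in serum-containing DMEM without cells.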

[13] = qHTS assay to test for compound auto fluorescence at 590 nm (red) in HEK293 cell free culture (AID 720683)
Summary of the method: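 Cell-free wells of DMEM with 10% FBS received compound, and intrinsic fluorescence was read at excitation/emission 540/590 nm. Values expressed as equivalence to Rose Bengal sodium.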

[14] = qHTS assay to test for compound auto fluorescence at 590 nm (red) in HepG2 cell free culture (AID 720684)
Summary of the method: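 Rose Bengal sodium served as the reference for red signal. Test compounds were dispensed into serum-containing MEM (10% FBS) without cells, and plates were read at 540/590 nm.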

[15] = qHTS assay to test for compound auto fluorescence at 460 nm (blue) in HepG2 cell free culture (AID 720685)
Summary of the method: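 Cell-free plates of MEM plus 10% FBS received 23 nL compound or DMSO vehicle; blue-channel (405/460 nm) intensity scored against triamterene as reference fluorophore.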

[16] = qHTS assay to test for compound auto fluorescence at 535 nm (green) in HepG2 cell free culture (AID 720686)
[17] = qHTS assay to test for compound auto fluorescence at 460 nm (blue) in HepG2 cells (AID 720687)
Summary of the method: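 HepG2 cells in MEM with 10% FBS, attached overnight at 37 C, were exposed to compound or DMSO for 1 hr at 37 C, 5% CO2. Blue fluorescence was read at 405/460 nm, with triamterene as reference fluorophore.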

[18] = biological target: Glucocorticoid receptor (Homo sapiens) (UniProt P04150); test: qHTS assay to identify small molecule agonists of the glucocorticoid receptor (GR) signaling pathway (AID 720691; active = well fitted activation curve with a large enough effect in the signal ratio in the repeat runs, not every such curve was filed as active; the % refers to the signal ratio)
Chain of Glucocorticoid receptor (Homo sapiens) (P04150 whole entry, looked up): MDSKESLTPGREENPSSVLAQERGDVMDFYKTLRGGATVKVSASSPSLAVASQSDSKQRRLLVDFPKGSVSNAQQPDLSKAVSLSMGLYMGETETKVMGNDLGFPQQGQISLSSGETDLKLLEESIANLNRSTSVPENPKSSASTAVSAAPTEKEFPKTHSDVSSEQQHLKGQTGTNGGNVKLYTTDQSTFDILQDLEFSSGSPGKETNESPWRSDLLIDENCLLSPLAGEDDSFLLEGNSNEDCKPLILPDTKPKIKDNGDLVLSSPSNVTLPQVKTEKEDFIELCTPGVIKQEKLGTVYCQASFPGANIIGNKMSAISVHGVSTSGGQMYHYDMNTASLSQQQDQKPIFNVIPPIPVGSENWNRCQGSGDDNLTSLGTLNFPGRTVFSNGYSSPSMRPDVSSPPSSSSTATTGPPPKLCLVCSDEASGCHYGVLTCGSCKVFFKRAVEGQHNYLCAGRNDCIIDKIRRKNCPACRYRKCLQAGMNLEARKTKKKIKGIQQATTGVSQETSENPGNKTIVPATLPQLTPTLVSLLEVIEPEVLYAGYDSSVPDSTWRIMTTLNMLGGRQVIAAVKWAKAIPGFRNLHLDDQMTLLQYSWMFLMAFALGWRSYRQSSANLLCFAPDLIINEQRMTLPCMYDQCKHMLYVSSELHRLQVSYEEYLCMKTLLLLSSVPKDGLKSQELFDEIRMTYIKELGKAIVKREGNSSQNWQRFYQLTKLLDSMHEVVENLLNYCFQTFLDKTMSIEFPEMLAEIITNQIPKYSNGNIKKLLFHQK
Summary of the method: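 Steps: seed GR-bla HeLa cells, incubate 4 h at 37 C/5% CO2; pin-transfer DMSO-dissolved compounds; incubate 18 h at 37 C; add LiveBLAzer B/G FRET substrate; after 2 h at room temperature, measure fluorescence.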

[19] = biological target: Glucocorticoid receptor (Homo sapiens) (UniProt P04150); test: qHTS assay to identify small molecule antagonists of the glucocorticoid receptor (GR) signaling pathway (AID 720692; active = well fitted inhibition curve with a large enough effect in the signal ratio in the repeat runs, not every such curve was filed as active; the % refers to the signal ratio)
Summary of the method: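 Antagonism was scored as loss of dexamethasone-driven (5 nM final) reporter signal in HeLa cells bearing a glucocorticoid response element–beta-lactamase construct, after 18 h compound exposure at 37 C and 2 h FRET substrate loading.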

Measured: Potency

C=C[Si](OC)(OC)OC
inactive: all assays above

Cn1cnc2c(=O)[nH]c(N)nc21
not listed: [5] | [18] | [19]
inactive: all other assays above

C/C=C1\C(=O)C[C@H]2[C@@H]3CCC4=CC(=O)CC[C@]4(C)[C@H]3CC[C@]12C
not listed: [5] | [18] | [19]
inactive: all other assays above

CC(C)(O)Cc1ccccc1
inactive: all assays above

CC1=CC(=O)CCC1
inactive: all assays above
